One assay deals with PIK3CG. To be noted: concentration: 1 μM, replicates: in singlicate; n = 1.
A further assay has as its system T1, PIK4CB.
T1 construct: gene PI4KB
The note with it: concentration: 1 μM, replicates: in singlicate; n = 1.

The test system of the next assay is PIKFYVE. To be noted: concentration: 1 μM, replicates: in singlicate; n = 1.
For the next assay, the system named is PIM1. The note with it: concentration: 1 μM, replicates: in singlicate; n = 1.
The subject of a further assay is PIM2. The note with it: concentration: 1 μM, replicates: in singlicate; n = 1.
The subject of a further assay is PIM3. To be noted: concentration: 1 μM, replicates: in singlicate; n = 1.
In another assay the test system is PIP5K1A. The note with it: concentration: 1 μM, replicates: in singlicate; n = 1.
For the next assay, the system named is PIP5K1C. The note with it: concentration: 1 μM, replicates: in singlicate; n = 1.
Another assay concerns PIP5K2B. To be noted: concentration: 1 μM, replicates: in singlicate; n = 1.
In another assay the test system is T2, PIP5K2C.
T2 construct: gene PIP4K2C
To be noted: concentration: 1 μM, replicates: in singlicate; n = 1.

The next assay deals with T3, PKAC-alpha.
T3 construct: gene PRKACA
To be noted: concentration: 1 μM, replicates: in singlicate; n = 1.

A further assay concerns T4, PKAC-beta.
T4 construct: gene PRKACB
To be noted: concentration: 1 μM, replicates: in singlicate; n = 1.

For another assay, the system named is PKMYT1. To be noted: concentration: 1 μM, replicates: in singlicate; n = 1.
For a further assay, the system named is PKN1. The note with it: concentration: 1 μM, replicates: in singlicate; n = 1.
The next assay deals with PKN2. The note with it: concentration: 1 μM, replicates: in singlicate; n = 1.
The subject of a further assay is PLK1. The note with it: n = 1.
For the next assay, the system named is PLK2. To be noted: concentration: 1 μM, replicates: in singlicate; n = 1.
The next assay deals with PLK3. To be noted: concentration: 1 μM, replicates: in singlicate; n = 1.
In the next assay the test system is PLK4. The note with it: concentration: 1 μM, replicates: in singlicate; n = 1.
The subject of the next assay is PRKCD. To be noted: concentration: 1 μM, replicates: in singlicate; n = 1.
[1] abbreviates: concentration: 1 μM, replicates: in singlicate.

Read-outs that look alike come from different tables or passages of the source.

Consider ten compounds from PMC5540273 (PLoS ONE, 2017).
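Also: KINOMEscan kinase panel screen.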

In the case of `COc1cc(Nc2nccc(N3CCC(NC(=O)C4COc5ccccc5O4)C3)n2)cc(OC)c1OC` (centres unmarked) [GSK1379761], the “%Inh” value is 0% in the assay with PIK3CG; 0% with PIK4CB; 21% with PIKFYVE; 0% in the assay on PIM1; 0% in the assay with PIM2; 0% in the assay on PIM3. The “%Inh” value in the assay with PIP5K1A worked out at 51%; with PIP5K1C, 0%; with PIP5K2B it was 6%; in the assay on PIP5K2C it was 89%; in the assay on PKAC-alpha, 4%; with PKAC-beta, 0%. In addition, the “%Inh” value in the assay with PKMYT1 is listed as 5%; with PKN1, 0%; in the assay on PKN2 it was 7%; with PLK1 (setting [1]), 13%; with PLK2, 0%; in the assay with PLK3, 0%. Besides, the “%Inh” value with PLK4 came out at 9%; in the assay on PRKCD, 18%.
With `Nc1ncnc2c1ncn2-c1cccc2ccccc12` [SKF-97184], the “%Inh” value with PIK3CG was determined as 3%; in the assay on PIK4CB, 0%; in the assay on PIKFYVE, 40%; with PIM1, 0%; in the assay on PIM2 it was 32%; in the assay with PIM3 it was 0%. Also, the “%Inh” value in the assay with PIP5K1A amounted to 0%; in the assay with PIP5K1C, 11%; in the assay with PIP5K2B, 0%; in the assay on PIP5K2C, 0%; in the assay with PKAC-alpha, 10%; in the assay on PKAC-beta, 0%. In addition, the “%Inh” value with PKMYT1 was found to be 0%; in the assay with PKN1, 0%; in the assay on PKN2 it was 0%; in the assay with PLK1 (setting [1]), 28%; in the assay on PLK2 it was 18%; in the assay on PLK3 it was 9%. Besides, the results for the “%Inh” value in the assay with PLK4 and with PRKCD were 0% and 16%, respectively.
As to `CCS(=O)c1ccc(-c2coc3ccc(-c4nnc(C)o4)cc23)cc1` (centres unmarked), the “%Inh” value with PIK3CG turned out to be 0%; in the assay on PIK4CB, 19%; with PIKFYVE, 3%; in the assay on PIM1, 6%; in the assay with PIM2 it was 27%; in the assay on PIM3, 11%. The “%Inh” value is reported as 0% in the assay on PIP5K1A; 13% with PIP5K1C; 0% in the assay on PIP5K2B; 93% in the assay on PIP5K2C; 0% in the assay on PKAC-alpha; 18% in the assay on PKAC-beta. The “%Inh” value in the assay with PKMYT1 was 0%; in the assay with PKN1, 0%; in the assay on PKN2 it was 16%; in the assay on PLK1 (setting [1]), 0%; in the assay on PLK2, 0%; in the assay with PLK3, 14%. Also, the figures for the “%Inh” value in the assay with PLK4 and with PRKCD were 5% and 4%, respectively.
Take `Nc1nccc2scc(-c3ccc4c(c3)CCN4C(=O)Cc3ccccc3)c12` [GSK2576924]: the “%Inh” value in the assay with PIK3CG came out at 5%; in the assay with PIK4CB it was 20%; in the assay on PIKFYVE, 0%; in the assay on PIM1 it was 20%; in the assay on PIM2, 0%; in the assay with PIM3 it was 3%. Moreover, the “%Inh” value with PIP5K1A is 3%; in the assay on PIP5K1C, 29%; with PIP5K2B it was 15%; in the assay with PIP5K2C, 13%; in the assay on PKAC-alpha, 8%; in the assay with PKAC-beta, 0%. Moreover, the “%Inh” value in the assay with PKMYT1 was found to be 1%; in the assay on PKN1, 0%; with PKN2, 0%; in the assay with PLK1 (setting [1]), 6%; in the assay with PLK2, 1%; with PLK3 it was 0%. The results for the “%Inh” value with PLK4 and in the assay on PRKCD were 6% and 0%, respectively.
As to `CCC(=O)c1c(-c2ccccc2)c2cc(Cl)ccc2c(=O)n1Cc1cc(C(=O)NC2CC2)n(C)n1`, the “%Inh” value in the assay on PIK3CG is 0%; with PIK4CB, 0%; with PIKFYVE it was 25%; in the assay with PIM1, 0%; in the assay with PIM2, 0%; in the assay on PIM3, 11%. For the same compound, the “%Inh” value in the assay on PIP5K1A was found to be 0%; in the assay on PIP5K1C, 0%; in the assay on PIP5K2B it was 32%; with PIP5K2C, 12%; in the assay on PKAC-alpha, 0%; with PKAC-beta, 0%. In addition, the “%Inh” value in the assay on PKMYT1 came to 5%; with PKN1 it was 0%; with PKN2 it was 0%; in the assay on PLK1 (setting [1]), 0%; in the assay on PLK2, 2%; with PLK3 it was 7%. In addition, the “%Inh” value came out at 10% in the assay with PLK4 and 8% with PRKCD.
As to `Cc1ccc(-c2ccc3c(ccc4sc5c(c43)NC[C@@H](C)N=C5N(C)C)n2)cn1`, the “%Inh” value in the assay with PIK3CG came out at 0%; in the assay on PIK4CB, 0%; in the assay on PIKFYVE, 42%; with PIM1, 0%; in the assay on PIM2 it was 0%; in the assay with PIM3, 0%. Besides, the “%Inh” value in the assay on PIP5K1A, in the assay on PIP5K1C, with PIP5K2B, with PIP5K2C, in the assay on PKAC-alpha and with PKAC-beta was 0% throughout. Also, the “%Inh” value in the assay with PKMYT1, in the assay with PKN1, with PKN2, in the assay on PLK1 (setting [1]), in the assay on PLK2 and in the assay with PLK3 was 0% in each case. For the same compound, the “%Inh” value in the assay with PLK4 and in the assay on PRKCD was 0% throughout.
In the case of `Nc1ncnc2c1ncn2-c1cccc(F)c1` [SKF-97560], the “%Inh” value with PIK3CG is given as 14%; in the assay with PIK4CB it was 14%; with PIKFYVE, 17%; in the assay with PIM1 it was 1%; in the assay on PIM2 it was 18%; in the assay on PIM3, 0%. Moreover, the “%Inh” value is on record as 6% with PIP5K1A; 0% with PIP5K1C; 9% in the assay with PIP5K2B; 0% with PIP5K2C; 21% in the assay on PKAC-alpha; 0% in the assay on PKAC-beta. Besides, the “%Inh” value worked out at 0% in the assay on PKMYT1; 4% in the assay with PKN1; 0% in the assay on PKN2; 34% with PLK1 (setting [1]); 22% with PLK2; 25% in the assay on PLK3. In addition, the “%Inh” value was found to be 9% in the assay with PLK4 and 1% with PRKCD.
With `O=C(Nc1n[nH]c2nc(-c3ccccc3)c(Cl)cc12)C1CC1` [SB-734909], the “%Inh” value in the assay on PIK3CG is 45%; in the assay with PIK4CB it was 2%; in the assay with PIKFYVE, 0%; with PIM1, 0%; in the assay on PIM2, 3%; in the assay with PIM3 it was 1%. In addition, the “%Inh” value in the assay on PIP5K1A was 8%; with PIP5K1C, 38%; in the assay on PIP5K2B it was 13%; with PIP5K2C it was 14%; in the assay on PKAC-alpha it was 0%; in the assay on PKAC-beta, 0%. Also, the “%Inh” value in the assay on PKMYT1 amounted to 16%; in the assay with PKN1 it was 45%; in the assay on PKN2, 0%; with PLK1 (setting [1]), 24%; in the assay on PLK2, 0%; in the assay on PLK3 it was 13%. The “%Inh” value in the assay with PLK4 worked out at 29%; in the assay with PRKCD, 2%.
Consider `COc1cc2ncn(-c3cc(OCc4ccncc4)c(C(N)=O)s3)c2cc1OC` [GSK336313], for which the “%Inh” value is given as 12% in the assay with PIK3CG; 0% in the assay with PIK4CB; 0% in the assay with PIKFYVE; 0% in the assay with PIM1; 0% in the assay with PIM2; 0% in the assay with PIM3. In addition, the “%Inh” value with PIP5K1A came out at 0%; with PIP5K1C, 30%; with PIP5K2B, 22%; with PIP5K2C it was 0%; in the assay with PKAC-alpha, 0%; in the assay on PKAC-beta, 0%. Besides, the “%Inh” value with PKMYT1 is 0%; with PKN1, 31%; with PKN2, 0%; in the assay with PLK1 (1 µM), 81%; in the assay with PLK2 it was 96.6%; in the assay with PLK3, 55%. Moreover, the figures for the “%Inh” value with PLK4 and with PRKCD were 7% and 0%, respectively.
Turning to `CCC(=O)c1c(-c2ccccc2)c2cc(Cl)ccc2c(=O)n1Cc1cc(S(C)(=O)=O)n(CC(F)F)n1`, the “%Inh” value in the assay with PIK3CG, in the assay on PIK4CB, in the assay with PIKFYVE, in the assay with PIM1, with PIM2 and with PIM3 was 0% in each case. Moreover, the “%Inh” value with PIP5K1A is recorded as 2%; in the assay with PIP5K1C, 9%; in the assay with PIP5K2B, 0%; with PIP5K2C, 0%; with PKAC-alpha, 0%; in the assay with PKAC-beta it was 0%. The “%Inh” value came out at 0% with PKMYT1; 0% with PKN1; 0% in the assay on PKN2; 0% in the assay on PLK1 (setting [1]); 24% with PLK2; 13% in the assay on PLK3. For the same compound, the “%Inh” value is recorded as 0% in the assay on PLK4 and 9% with PRKCD.
